In paper PMC8384837, “Expanding the binding specificity for RNA recognition by a PUF domain”:
Where a chain is given by its changes, count along the chain named.

How the values were obtained:
Test in all cases: yeast three-hybrid, YBZ-1, SC-Leu-His + 0.5 mM 3-AT, 4 days
Settings in all cases: tags: N-Gal4 AD-HA kept; label: inside an RPR1-promoter hybrid RNA with tandem MS2 sites; ssRNA
[1] = target: PUM1 PUF domain R1-GLR (Homo sapiens, UniProt Q14671 828-1176, S863G;R864L;Q867R)
Procedure, shortened: (§1)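 Pumilio-1 PUF domain libraries, randomized (NNK) at the three base-contacting residues of each repeat, were co-expressed with matching RNA elements from a centromeric plasmid in strain YBZ-1 (LexA–MS2 coat fusion, HIS3 reporter). Transformants were plated on SC-Leu (input) and SC-Leu-His + 0.5 mM 3-AT (selection) for four days, and repeat regions were PCR-amplified and Illumina-sequenced. The interaction score is the log2 change in variant frequency from input to selection, with pseudocount 1 where absent.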

[2] = target: PUM1 PUF domain R8-RFV (Homo sapiens, UniProt Q14671 828-1176, N1122R;Y1123F;Q1126V)
Chain of PUM1 PUF domain R8-RFV (Q14671 828-1176 N1122R/Y1123F/Q1126V): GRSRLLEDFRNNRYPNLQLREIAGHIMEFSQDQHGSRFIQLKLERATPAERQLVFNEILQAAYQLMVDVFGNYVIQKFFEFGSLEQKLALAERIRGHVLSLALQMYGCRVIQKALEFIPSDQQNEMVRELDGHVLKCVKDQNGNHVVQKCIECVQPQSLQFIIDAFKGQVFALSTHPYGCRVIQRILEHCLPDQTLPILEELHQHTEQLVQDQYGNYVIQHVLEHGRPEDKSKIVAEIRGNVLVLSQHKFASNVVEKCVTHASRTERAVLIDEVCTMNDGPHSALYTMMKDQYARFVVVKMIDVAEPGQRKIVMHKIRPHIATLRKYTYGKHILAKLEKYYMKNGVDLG
Procedure, shortened: as §1

[3] = target: PUM1 PUF domain R8-CHK (Homo sapiens, UniProt Q14671 828-1176, N1122C;Y1123H;Q1126K)
Procedure, shortened: as §1

[4] = target: PUM1 PUF domain R5-CHG (Homo sapiens, UniProt Q14671 828-1176, R1008H;Q1011G)
Chain of PUM1 PUF domain R5-CHG (Q14671 828-1176 R1008H/Q1011G): as the sequence (Q14671 828-1176 N1122R/Y1123F/Q1126V) above, with R181H, Q184G, R295N, F296Y, V299Q counted along it
Procedure, shortened: as §1

[5] = target: PUM1 PUF domain R5-RQS (Homo sapiens, UniProt Q14671 828-1176, C1007R;R1008Q;Q1011S)
Chain of PUM1 PUF domain R5-RQS (Q14671 828-1176 C1007R/R1008Q/Q1011S): as the sequence (Q14671 828-1176 N1122R/Y1123F/Q1126V) above, with C180R, R181Q, Q184S, R295N, F296Y, V299Q counted along it
Procedure, shortened: as §1

[6] = target: PUM1 PUF domain R5-RRL (Homo sapiens, UniProt Q14671 828-1176, C1007R;Q1011L)
Chain of PUM1 PUF domain R5-RRL (Q14671 828-1176 C1007R/Q1011L): as the sequence (Q14671 828-1176 N1122R/Y1123F/Q1126V) above, with C180R, Q184L, R295N, F296Y, V299Q counted along it
Procedure, shortened: as §1

[7] = target: PUM1 PUF domain R5-WHG (Homo sapiens, UniProt Q14671 828-1176, C1007W;R1008H;Q1011G)
Procedure, shortened: as §1

[8] = target: PUM1 PUF domain R5-GRH (Homo sapiens, UniProt Q14671 828-1176, C1007G;Q1011H)
Procedure, shortened: as §1

[9] = target: PUM1 PUF domain R4-VSI (Homo sapiens, UniProt Q14671 828-1176, N971V;H972S;Q975I)
Chain of PUM1 PUF domain R4-VSI (Q14671 828-1176 N971V/H972S/Q975I): as the sequence (Q14671 828-1176 N1122R/Y1123F/Q1126V) above, with N144V, H145S, Q148I, R295N, F296Y, V299Q counted along it
Procedure, shortened: as §1

[10] = target: PUM1 PUF domain R4-WGC (Homo sapiens, UniProt Q14671 828-1176, N971W;H972G;Q975C)
Chain of PUM1 PUF domain R4-WGC (Q14671 828-1176 N971W/H972G/Q975C): as the sequence (Q14671 828-1176 N1122R/Y1123F/Q1126V) above, with N144W, H145G, Q148C, R295N, F296Y, V299Q counted along it
Procedure, shortened: as §1

[11] = target: PUM1 PUF domain R3-IWA (Homo sapiens, UniProt Q14671 828-1176, C935I;R936W;Q939A)
Chain of PUM1 PUF domain R3-IWA (Q14671 828-1176 C935I/R936W/Q939A): as the sequence (Q14671 828-1176 N1122R/Y1123F/Q1126V) above, with C108I, R109W, Q112A, R295N, F296Y, V299Q counted along it
Procedure, shortened: as §1

[12] = target: PUM1 PUF domain R3-GRA (Homo sapiens, UniProt Q14671 828-1176, C935G;Q939A)
Procedure, shortened: as §1

[13] = target: PUM1 PUF domain R8-NYP (Homo sapiens, UniProt Q14671 828-1176, Q1126P)
Procedure, shortened: as §1

[14] = target: T1, PUM1 PUF domain R6-MFR (Homo sapiens, UniProt Q14671 828-1176, N1043M;Y1044F;Q1047R)
T1 sequence: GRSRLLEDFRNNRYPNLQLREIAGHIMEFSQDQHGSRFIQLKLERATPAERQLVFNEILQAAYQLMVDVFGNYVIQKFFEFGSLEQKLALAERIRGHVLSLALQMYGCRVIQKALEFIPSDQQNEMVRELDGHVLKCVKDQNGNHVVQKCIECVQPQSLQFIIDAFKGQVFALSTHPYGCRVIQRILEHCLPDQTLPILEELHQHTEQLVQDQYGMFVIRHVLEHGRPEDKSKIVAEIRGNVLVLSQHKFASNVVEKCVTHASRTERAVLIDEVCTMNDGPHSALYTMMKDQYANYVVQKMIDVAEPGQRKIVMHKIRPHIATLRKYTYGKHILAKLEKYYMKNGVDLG
Procedure, shortened: as §1

[15] = target: T2, PUM1 PUF domain R6-NYL (Homo sapiens, UniProt Q14671 828-1176, Q1047L)
T2 sequence: T1 sequence with M216N, F217Y, R220L
Procedure, shortened: as §1

[16] = target: T3, PUM1 PUF domain R6-LWS (Homo sapiens, UniProt Q14671 828-1176, N1043L;Y1044W;Q1047S)
T3 sequence: T1 sequence with M216L, F217W, R220S
Procedure, shortened: as §1

Chain of PUM1 PUF domain R1-GLR (Q14671 828-1176 S863G/R864L/Q867R): as the sequence (Q14671 828-1176 N1122R/Y1123F/Q1126V) above, with S36G, R37L, Q40R, R295N, F296Y, V299Q counted along it

## GGCUAGAACUAGUGGAUCCCCCGGCGCCCGGCGGCUCGAGCCCGGGUAAGUGUAAAUUGUCUGCAUGCCGCCGGGCGCCAUGCCUGCAGGUCGACUCUAGAAAACAUG
[1]
  binding signal: 2.9 log2 enrichment (interaction score)

## GGCUAGAACUAGUGGAUCCCCCGGCGCCCGGCGGCUCGAGCCCGGGUAAGUGUAAAUCGUCUGCAUGCCGCCGGGCGCCAUGCCUGCAGGUCGACUCUAGAAAACAUG
[1]
  binding signal: 3.78 log2 enrichment (interaction score)

## GGCUAGAACUAGUGGAUCCCCCGGCGCCCGGCGGCUCGAGCCCGGGUAAGCGUAAAUAGUCUGCAUGCCGCCGGGCGCCAUGCCUGCAGGUCGACUCUAGAAAACAUG
[2]
  binding signal: 6.22 log2 enrichment (interaction score)
[3]
  binding signal: 3.49 log2 enrichment (interaction score)

## GGCUAGAACUAGUGGAUCCCCCGGCGCCCGGCGGCUCGAGCCCGGGUAAGUGUUAAUAGUCUGCAUGCCGCCGGGCGCCAUGCCUGCAGGUCGACUCUAGAAAACAUG
[4]
  binding signal: 3.47 log2 enrichment (interaction score)
[5]
  binding signal: 5.24 log2 enrichment (interaction score)
[6]
  binding signal: 4.45 log2 enrichment (interaction score)
[7]
  binding signal: 4.56 log2 enrichment (interaction score)
[8]
  binding signal: 4.85 log2 enrichment (interaction score)

## GGCUAGAACUAGUGGAUCCCCCGGCGCCCGGCGGCUCGAGCCCGGGUAAGUGUAAAUAGUCUGCAUGCCGCCGGGCGCCAUGCCUGCAGGUCGACUCUAGAAAACAUG
[4]
  binding signal: 3.32 log2 enrichment (interaction score)
[9]
  binding signal: 2.13 log2 enrichment (interaction score)
[5]
  binding signal: 1.32 log2 enrichment (interaction score)
[10]
  binding signal: 2.66 log2 enrichment (interaction score)
[6]
  binding signal: 1.79 log2 enrichment (interaction score)
[2]
  binding signal: 6.16 log2 enrichment (interaction score)
[11]
  binding signal: 5.07 log2 enrichment (interaction score)
[12]
  binding signal: 2.35 log2 enrichment (interaction score)
[13]
  binding signal: 3.16 log2 enrichment (interaction score)
[8]
  binding signal: 3.97 log2 enrichment (interaction score)
[14]
  binding signal: 6.1 log2 enrichment (interaction score)
[15]
  binding signal: 5.52 log2 enrichment (interaction score)
[16]
  binding signal: 6 log2 enrichment (interaction score)
